Compound activity: PubChem, The Scripps Research Institute Molecular Screening Center
hcDAF12 agonist = H. contortus DAF-12 activation, primary screen | activation, % at 6.8 µM | AID 652067 | HEK293 hcDAF-12 lit1-tk-luc reporter, luminescence; 0% DMSO, 100% Δ7-dafachronic acid | 370,000 compounds, 1.4% hits;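 active = activation above the mean of all tested compounds plus 3 SD, cut at about 5.5% in these data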;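 also: 100% = response to 3 µM Δ7-dafachronic acid high control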
DAX1 inh-1 = NR0B1 (DAX1) inhibition; HEK293 Gal4-DAX1 luciferase reporter, luminescence; AID 504766; inhibition, % at 6.75 µM; P51843; 340,000 compounds, 0.99% hits;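 active = inhibition above the mean over all tested compounds plus 3 SD, cut at about 4.2% in these data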;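 also: 0% = DAX1-transfected cells with DMSO and 100% = empty-vector control cells with DMSO; inhibition shows as a rise in luminescence from relieved DAX1 repression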
Target sequence (P51843 207-470 limits assumed): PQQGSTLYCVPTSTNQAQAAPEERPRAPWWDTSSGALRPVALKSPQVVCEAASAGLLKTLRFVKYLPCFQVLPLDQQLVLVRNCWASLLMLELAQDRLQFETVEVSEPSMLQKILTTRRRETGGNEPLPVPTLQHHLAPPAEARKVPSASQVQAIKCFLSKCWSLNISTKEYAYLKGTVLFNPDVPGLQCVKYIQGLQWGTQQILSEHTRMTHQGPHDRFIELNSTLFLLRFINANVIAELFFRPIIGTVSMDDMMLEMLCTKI
DAX1 inh-2 = blocks DAX1 repression of SF-1 activated StAR promoter; HEK293T StAR-luciferase reporter, SF-1/DAX-1 repression relief; inhibition, % at 6.8 µM; 370,000 compounds, 1.1% hits;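 active = inhibition above the mean over all tested compounds plus 3 SD, cut at about 3.6% in these data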;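 also: 0% = DAX-1 cells with DMSO and 100% = cells lacking DAX-1 with DMSO; higher inhibition means more luminescence from relief of DAX-1 repression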
ssDAF-12 act = S. stercoralis DAF-12 activation, primary screen; 370,000 compounds, 1% hits; AID 652126; activation, % at 6.8 µM; HEK293 ssDAF-12/GRIP1 lit1-tk-luc reporter, luminescence; % of 3 µM dafachronic acid response;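 active = activation above the mean over all tested compounds plus 3 SD, cut at about 0.9% in these data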;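 also: 0% = DMSO-only wells and 100% = 3 µM delta7-dafachronic acid wells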
hgDAF12 agonist = agonists of H. glycines DAF-12 nuclear receptor; AID 687014; 370,000 compounds, 1.8% hits; activation, % at 6.8 µM; HEK293 GAL4-hgDAF12 UAS-luciferase reporter, agonist luminescence; normalized to butyrate control;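 active = activation above a cutoff set at the mean of all screened compounds plus 3 SD, cut at about 10% in these data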;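 also: 0% = DMSO wells and 100% = sodium butyrate wells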
* hit, by the source's call; . = no result given. Most compounds without a hit are left out; they make up all but 4.1% or so of the library.

SMILES | hcDAF12 agonist | DAX1 inh-1 | DAX1 inh-2 | ssDAF-12 act | hgDAF12 agonist
S=C(Nc1ccc2c(c1)OCO2)NC1CCN(Cc2ccccc2)CC1 | 1 | 4.7* | -1 | -2 | 0
Cc1c(C)n(Cc2ccc(-c3ccccc3C(=O)O)cc2)c2ccc(C(=O)N[C@@H](C)c3ccc([N+](=O)[O-])cc3)cc12 | -2 | . | 0 | -1 | 5
CCOC(=O)c1ccc(-n2c(C)nc3ccc(Br)cc3c2=O)cc1 | 2 | 2 | 0 | 2.7* | 1
CCN(CC)C(=O)c1sc2nc(-c3ccc(OC)cc3)cn2c1C | 2 | 1 | 4 | -1 | 13*
O=C(O)c1ccccc1/C=N/NC(=O)c1cc(-c2ccco2)nc2ccccc12 | 3 | 0 | 0 | 2.9* | 4
Cc1ccc(S(=O)(=O)N2O[C@@H](c3ccccc3)C[C@H]2CON2C(C)(C)CCCC2(C)C)cc1 | -1 | . | . | -1 | 0
O=S(=O)(Cc1nc2ccccc2s1)c1ccccc1 | 4 | 1 | 3 | 0 | 11*
COc1ccc(CC(=O)Nc2sc3c(c2C(N)=O)CCCC3)cc1 | -2 | 0 | 0 | -2 | -1
O=C(c1cc(-c2ccccc2)on1)N1CCC(Oc2cccnc2)CC1 | -2 | . | -2 | -2 | 2
Oc1[nH]c2ccccc2c1N=Nc1ccccc1Cl | 4 | 3 | 2 | 2.5* | 7
Cc1nc(N[C@@H](Cc2c[nH]c3ccccc23)C(=O)O)c2oc3ccccc3c2n1 | 5.9* | . | 0 | 1 | 4
Cc1oncc1C(=O)Nc1ccc(C(F)(F)F)cc1 | 0 | -1 | 4.3* | -1 | 10
O=C(NC1CCCCC1)c1ccc([N+](=O)[O-])cc1 | 1 | 1 | 3.7* | 1 | 6
O=C(CCc1nnc(CCCc2ccccc2)o1)NCCN1CCOC1=O | 0 | 3 | 1 | -1 | -1
CNC(=O)CC1C(=O)N(c2ccc(Cl)cc2)C(=S)N1NC(=O)c1cccc(F)c1 (stereo unspecified) | 0 | 0 | 0 | 0 | 3
c1ccc(C2Nc3ccccc3-c3nc4ccccc4n32)cc1 (stereo unspecified) | 1 | 3 | 2 | 0 | 11*
COc1ccc(C=Nn2c(-c3n[nH]c4c3CCC4)n[nH]c2=S)cc1OCc1ccccc1 | -2 | . | 0 | -2 | -2
O=C(N/N=C/c1ccccn1)c1ccco1 | 0 | 2 | 1 | 0 | 10
CCCCNS(=O)(=O)/C=C/c1cc(C)ccc1CNC(=O)OC(C)(C)C | -4 | . | -1 | -2 | 0
CCc1ccccc1NC(=O)c1ccc(NCCc2ccccc2)c([N+](=O)[O-])c1 | -2 | 4.4* | 1 | -1 | 0
CC(=O)Nc1cccc(NC(=O)Nc2ccc(F)cc2F)c1 | -2 | 0 | -1 | 1.3* | 4
O=C(CCN1C(=O)C2C3CCC(C3)C2C1=O)Nc1ccccc1C(F)(F)F (stereo unspecified) | -1 | 2 | 0 | 6.0* | 4
CCCCOCCCNC(=O)C[C@H]1C[C@@]2(C(=O)OC)C(=C[C@H](C(C)C)O[C@@H]2C2CC2)N(CCc2ccc(OC)c(OC)c2)C1=O | 0 | . | 0 | -1 | 3
O=NN(C(=O)NCc1cccnc1)C1CCCCC1 | -1 | . | -1 | 0 | 0
Cc1nc2ccc(NC(=O)COc3ccccc3C)cc2s1 | -1 | 1 | 0 | -1 | 1
CCOC(=O)[C@]12CCCC=C1N(CCCOC)C(=O)[C@@H]2CC(=O)NCCCCc1ccccc1 | -2 | . | -1 | -1 | 1
CCCOc1ccc(F)cc1-c1cc(C(=O)NCc2cc(OC)cc(OC)c2)[nH]n1 | -2 | . | -2 | -2 | -1
Cc1ccc(C(=O)Nc2cccc(-c3ccc(N4CCOCC4)nn3)c2)cc1C | 1 | -2 | 2 | 0 | 6
O=C(Nc1ccccc1[N+](=O)[O-])C1COc2ccccc2O1 (stereo unspecified) | 5 | 8.7* | 2 | 0 | 7
O=C(NC1CCCCC1)N1CCc2ccccc2C1 | 2 | 1 | 2 | -1 | 13*
